Assay outcomes: PubChem, National Center for Advancing Translational Sciences (NCATS)
Most compounds without a hit are left out; they make up all but 13% or so of the library.
HCV inh – blocks hepatitis C virus | Huh7.5.1 HCVcc-Cre infection, luciferase reporter, 44 h | AID 651820 | Potency, µM (series often up to 41.8 µM), inactives show at the top dose activity change, negative = inhibition, most hits filed as inhibitors | 340,000 tested, 3.4% active; further: potency means the concentration at half of the fitted maximal effect
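Reporter virus HCVcc-Cre (~0.5 moi) infects cells exposed to compound; seeding density 1,000 cells/well with 4 h settling beforehand. Luminescence, 15 sec read, taken 44 h post-infection following a 15 min RT substrate incubation.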
HCMV antiviral – blocks human cytomegalovirus replication; activity change, negative = inhibition, % at 57.5 µM; AID 1259415; 410,000 tested, 4.5% active; HFF cells, HCMV-luciferase reporter, 72 h; hits give low values; in the data active means activity change below about -60%; inconclusive means no clear call, values can overlap the other calls; inactive means above about -39%
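Human foreskin fibroblasts infected with luciferase-reporter HCMV at MOI 1 PFU/cell, compounds at two doses. Luciferase measured 72 h post infection; normalized to buffer-only basal and Salinomycin (10uM) controls.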
Pf growth 48h – P. falciparum growth inhibition at 48 hours (one generation). P. falciparum luciferase growth in erythrocytes, 48 h. Potency, µM (top dose mostly 28.7 µM), for inactives: top-dose activity change, negative = inhibition, hits mostly inhibitors. 310,000 tested, 5.9% active. AID 504832; further: potency means the concentration at half of the fitted maximal effect
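In quantitative HTS format, infected erythrocytes bearing luciferase-reporter parasites were treated for a single generation at 37 C. Luminescence after adding detection reagent served as the growth measure.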
Pf growth 96h – P. falciparum growth inhibition at 96 hour, primary screen for plastid delayed-death inhibitors; P. falciparum luciferase reporter growth, 96 h; Potency, µM (highest dose often 28.7 µM), for inactives: top-dose activity change, negative = inhibition, most hits filed as inhibitors; 320,000 tested, 6.9% active; AID 504834; further: potency means the concentration at half of the fitted maximal effect
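Parasite growth measured via integrated firefly luciferase reporter in P. falciparum. Infected erythrocytes at 2% hematocrit, 0.05% parasitemia final were treated 96 hours at 37 C under 5% CO2, and luminescence was read.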
Starred values were filed as active, the others as inactive; i = inactive; ? = inconclusive; / = no result given. Unless noted, the call rests on the fitted dose curve; in most records, active means well fitted inhibition curve with a large enough effect; inconclusive means small, poorly fitted or top-dose-only effect, or another doubt; inactive means no such curve, though single readings can be large or run the other way. On the % scale 0 is the no-effect control and ±100 the full control effect.

SMILES	HCV inh	HCMV antiviral	Pf growth 48h	Pf growth 96h
Cc1nc(SC(C)C(=O)NC2CCCC2)c2ccccc2n1 (configuration not stated)	?	-7	?	-12%
FC(F)(F)c1cc(Sc2ccccc2)nc(-c2ccccn2)n1	-20%	-5	-22%	?
Cc1cc(C)cc(NC(=O)c2cnn(-c3ccc(C)c(C)c3)c2C2CCNCC2)c1	/	-93*	/	/
O=C(Nc1cccc(NC(=O)c2ccc(Cl)cc2Cl)c1)c1cccnc1	32µM*	20	7%	6%
N#Cc1nc(COc2ccc(Cl)cc2)oc1NCc1ccc2c(c1)OCO2	10µM*	3	/	10µM*
Cc1cc(C(=O)COc2cccc3cccnc23)c(C)n1C	-13%	37	12µM*	3.3µM*
O=C(N/N=C/c1ccc(OCc2ccccc2)cc1)c1ccco1	-11%	34	1.9µM*	3.7µM*
O=C(c1ccc(Cl)cc1)C1CCCN(Cc2ccc3nonc3c2)C1 (configuration not stated)	22µM*	-25	0%	10µM*
O=c1c2ccccc2nc(N2CCCC2)n1-c1ccc(Cl)cc1	?	-63*	2%	27%
O=C(CCCc1nc(-c2ccco2)no1)Nc1ccccc1[N+](=O)[O-]	/	8	/	/
CCNC(=S)N(Cc1cc2cc(C)cc(C)c2[nH]c1=O)C1CCCC1	4%	-8	?	6.6µM*
Cc1ccc2cc3cc(C(=O)NCCCN4CCCC4)oc3nc2c1	14µM*	?	?	-24%
CC1Sc2ccc(S(=O)(=O)CCC(=O)N3CCN(c4cccc(Cl)c4)CC3)cc2NC1=O (configuration not stated)	?	-63*	?	-5%
N#C/C(=C\c1c[nH]c2ccccc12)C(=O)Nc1ncc(Cc2ccc(Cl)cc2Cl)s1	35µM*	19	-9%	?
CCOC(=O)CSc1nnc2n(-c3ccccc3)c(=O)c3c4c(sc3n12)CC(C(C)(C)C)CC4 (configuration not stated)	/	35	/	/
Cc1ccc2oc(C(=O)N(Cc3ccncc3)CC3CCCO3)c(C)c2c1 (configuration not stated)	?	145	?	25%
Cc1ccc(S(=O)(=O)C(CNS(=O)(=O)c2ccc(F)c(C(F)(F)F)c2)c2ccco2)cc1 (configuration not stated)	/	-22	/	/
CCCCCn1c(CCCNC(=O)c2ccc(Cl)cc2)nc2ccccc21	/	-2	/	/
O=C(N[C@H]1CP(=O)(Oc2ccccc2)O[C@H](COCc2ccccc2)[C@H]1O)C(Cl)(Cl)Cl (some centres not stated)	-9%	-7	?	12µM*
CC(=O)c1cccc(NC(=S)Nc2ccn(Cc3cccc4ccccc34)n2)c1	11µM*	?	?	?
O=S(=O)(Nc1cccc(F)c1)c1cccc2nsnc12	15%	-14	3%	7%
COc1ccc(NC(=O)CSc2nc3ccccc3n2CC(=O)N2CCCC(C)C2)cc1 (configuration not stated)	/	-15	/	/
CN1C(=O)c2c(sc3c2CC(C)(C)SC3)N2CCN=C12	11µM*	-5	17%	/
CC[n+]1c(C)sc2c(C)cc(C)cc21	6%	7	3%	?
Cc1cnc([N+](=O)[O-])n1CCOC(=O)NC(=O)c1ccccc1	13%	12	-17%	?
SMILES	HCV inh	HCMV antiviral	Pf growth 48h	Pf growth 96h
CC(=O)Nc1ccc(S(=O)(=O)N2CCN(c3nnnn3-c3ccccc3)CC2)cc1	-4%	?	-26%	69%
CN1CCN(CCCNC(=O)C2CC(=O)N(C3CCCCC3)C2)CC1 (configuration not stated)	0%	-9	15%	0%
Cc1cc2ccccc2n1CCNC(=O)Cc1cccc2ccccc12	6.3µM*	34	?	?
Cc1ccc(Cn2nnnc2CN2CCC(n3nnc4cc(C)ccc43)CC2)cc1	-28%	?	?	13µM*
Oc1ccccc1N1CCN(c2ncnc3scc(-c4ccc(F)cc4)c23)CC1	11µM*	-81*	13µM*	?
CCOC(=O)N1CCN(C(=O)c2ccccc2NC(=O)c2ccc(C(C)(C)C)cc2)CC1	22%	?	10µM*	?
Cc1ccc(-c2nc(CS(=O)(=O)CC(=O)Nc3ccc(Br)cc3F)c(C)o2)cc1	/	-6	/	/
CCc1nc(SCc2nc3ccccc3[nH]2)c2oc3ccccc3c2n1	7.9µM*	?	/	?
CC(=O)c1cccc(OCc2cc(C(=O)NC3CCN(Cc4ccccc4)CC3)no2)c1	?	?	-30%	12µM*
Cc1cccc(Nc2cc(=O)[nH]c(=O)[nH]2)c1	18%	-13	-7%	12µM*
CCOC(=O)c1ccccc1NC(=O)Cn1c(=O)n(Cc2nc(C)no2)c(=O)c2ccccc21	/	-8	/	/
Cc1cccc(NC(=O)CN(C)S(=O)(=O)c2ccc3c(c2)c(=O)n(C)c(=O)n3C)c1C	/	19	/	/
COc1ccc(CN2CCC(Cc3ccccc3)CC2)c(C)c1C	?	6	?	?
C=CCOC(=O)C1=C(C)NC(SCC(=O)N(CC)CC)=C(C#N)C1c1ccco1 (configuration not stated)	?	-7	13µM*	/
CCOC(=O)C(CC)(CC)C(=O)/C=C/c1ccc(Br)cc1	?	-106*	15µM*	?
CC(C)N(C(=O)CSc1nc(Cc2ccccc2)nc2ccccc12)C(C)C	?	-38	10µM*	-2%
C[C@@H]1CN([C@H](C)CO)C(=O)CCCn2nncc2CO[C@H]1CN(C)Cc1cccc(C(F)(F)F)c1	/	19	/	/
CCN1CCC(N(Cc2cccc(OC)c2)C(=O)Nc2cccc(C(F)(F)F)c2)CC1	/	-12	/	/
Cn1c(CN2CCN(S(C)(=O)=O)CC2)nc2cc([N+](=O)[O-])ccc21	-17%	-101*	25%	25%
CCOc1cc(C(=O)Nc2nnc(CC)s2)ccc1OCC(=O)N1CCOCC1	-12%	105	0.26µM*	?
COc1ccc(CCNC(=O)NCc2noc3ccc(C)cc23)c(OC)c1	/	-19	/	/
CN(C1=C(NC(=O)c2ccccc2)C(=O)c2ccccc2C1=O)C1CCS(=O)(=O)C1 (configuration not stated)	?	-99*	4.7µM*	5.2µM*
COc1ccccc1NC(=O)C1=C(C)Nc2ncnn2C1c1cccn1C (configuration not stated)	/	5	/	/
CCc1nc(Sc2nc(C)cc(C)n2)c2oc3ccccc3c2n1	?	-86*	?	?
CC(=O)N1c2c(cc(Br)cc2S(=O)(=O)NCc2ccc(C)cc2)CC1C (configuration not stated)	-8%	-66*	-17%	49%
Cc1cc(N2CCC(C)CC2)nc(-n2nc(C)cc2C)n1	?	-37	0.74µM*	/
O=C(Cn1c(O)c(/C=C2\C=Nc3ccc(Br)cc32)sc1=O)N1CCCC1	?	7	/	12µM*
